Dicer inh – inhibitors of Dicer pre-microRNA processing, primary screen, biochemical, cat-ELCCA, chemiluminescence. Endoribonuclease Dicer (Homo sapiens), Q9UPY3. cat-ELCCA pre-miR-21 Dicer processing; hits give high values. z-score at 25 µM. actives 6% (n = 47,000). AID 1347074, 2019; in the data active means z-score above about 3, passing the limit was not always enough;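 further: plate controls were vehicle for no effect and no enzyme for full effect; higher signal means more uncleaved substrate so more Dicer inhibition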
* hit, by the source's call. The entries come from a sample that favours hits as a whole.

SMILES	Dicer inh
Cc1ccc(Cl)cc1NC(=S)N(N)CCO	0.76
Cn1c(-c2ccc(-c3nc4ccccc4[nH]3)cc2)nc2cc(N)ccc21	4.7*
FC(F)(F)c1c2c(nc3cc(-c4cccs4)nn13)-c1ccccc1C2	-0.63
CCOc1cc(C(Nc2cc(C)ccn2)c2ccc3cccnc3c2O)ccc1O (stereo unspecified)	14*
CCOc1ccc(-c2cc(C(F)(F)F)c(C#N)c(SCCC(=O)O)n2)cc1	0.5
Cc1ccccc1NC(=O)N(Cc1cccs1)C(=O)CC#N	3.7*
O=C(Nc1ccc(-c2ccccn2)s1)N1CCOCC1	-0.4
COc1ccc(-c2noc(Cc3ccccc3)n2)cc1	0.02
CN(C)/C=C/C(=O)c1ccc2c(c1)CCC(C)(C)O2	0.03
CS(=O)(=NC(=O)c1ccc2nnsc2c1)c1ccccc1 (stereo unspecified)	-1.2
CC(C)(C)c1ccc(-c2nc(NCCCN3CCOCC3)c3ccccc3n2)cc1	0.3
C#CCN1C(=O)C(O)(CC(=O)c2ccccc2OC)c2ccccc21 (stereo unspecified)	2.9
CN(C)C=Nc1cc(Cl)c(-n2cccc2)cc1Cl	-2.5
CCOC(=O)NNC(=S)Nc1cccc(C)c1	3.8*
COc1ccc2oc(-c3ccc(C)c(N)c3)nc2c1	2.1
O=C1Nc2ccccc2/C1=C/c1c[nH]c2ccc([N+](=O)[O-])cc12	11
COC(=O)Cc1[nH]nc2c1C(c1ccc(F)cc1F)C(C#N)=C(N)O2 (stereo unspecified)	-0.46
CCOC(=O)C1=C(c2ccccc2)N=C2SCC(=O)N2C1c1ccccc1OC (stereo unspecified)	0.13
CN(C)/C=N/NC(=O)Cn1nnc(-c2ccc(C(F)(F)F)cc2)n1	-1
COc1ccc(CNCc2cc(OC)ccc2OC)cc1	1.3
CC(OC(=O)c1cccc(N2C(=O)C3CC=CC(C)C3C2=O)c1)C(=O)c1ccccc1 (stereo unspecified)	0.91
CC1(C)Cc2c(sc3ncn4nc(-c5ccncc5)nc4c23)C(C)(C)N1	0.58
Cn1cnc2cc(NCc3ccco3)ccc21	4.9*
CCCn1c(-c2ccc(F)cc2)n[nH]c1=O	-0.26
COc1ccc(C(=O)C[n+]2cc(-c3ccccc3)n3c2CCC3)cc1	-1.2
SMILES	Dicer inh
Nc1ccc2oc(-c3ccc(F)cc3)nc2c1	3.7*
COC(=O)/C(=C\N(C)C)Sc1cc(C)c(Cl)cc1C	-0.82
CN(C)C(=O)c1ccc(-c2cc(C(F)(F)F)nn2C)s1	-0.27
COc1cc(C)c(S(=O)(=O)N2CCN(Cc3ccc4c(c3)OCO4)CC2)cc1C	0.76
Cn1nc(C(F)(F)F)c(-c2cccc(C(F)(F)F)c2)c1NC(=O)C(C)(C)C	-0.67
COC(=O)c1sc(-c2ccc(Cl)cc2)cc1NC(=O)Nc1cccs1	3.4*
Cc1nc(N2CCN(c3ccc(F)cc3)CC2)nc2c1C(=O)CCC2	-3
O=C(Nc1ccc2c(c1)OCO2)Oc1ccccc1	-0.16
COCCOc1nc2c(c(=O)n(C)c(=O)n2C)n1CCc1ccccc1	1.6
CCc1ccc(-c2csc(Nc3ccc(S(N)(=O)=O)cc3)n2)cc1	7.5
COC(=O)c1csc2c(C(F)(F)F)cc(N3CCN(S(=O)(=O)c4ccc(Cl)cc4)CC3)nc12	0.39
O=C(CN1C2=NCCCN2c2ccccc21)c1ccc2c(c1)OCO2	0.97
CCn1cc(C(=O)OC)c(=O)c2cc(C(F)(F)F)ccc21	0.29
c1ccc(Nc2nnc(-c3cccc4ccccc34)o2)cc1	0.59
Cc1ccc(N2CC(O)=C(c3nc4ccccc4s3)C2=N)cc1C	2.7
COc1ccc(C2SCCN2S(=O)(=O)c2ccc(F)cc2)cc1 (stereo unspecified)	1.1
COc1ccc(C(c2ccc(N(C)C)cc2)c2ccc(N(C)C)cc2)c(C)c1C	3.2*
c1ccc(-c2nnc3sc(-c4cccs4)nn23)cc1	-0.93
CNS(=O)(=O)Cc1ccc([N+](=O)[O-])cc1	-1.9
C=C(NC(=O)C(=C)NC(=O)c1csc(C2=N[C@H]3c4csc(n4)[C@H]4NC(=O)c5csc(n5)[C@H]([C@@](C)(O)[C@@H](C)O)NC(=O)[C@H]5CSC(=N5)/C(=C\C)NC(=O)[C@H]([C@@H](C)O)NC(=O)c5csc(n5)[C@]3(CC2)NC(=O)[C@H](C)NC(=O)C(=C)NC(=O)[C@H](C)NC(=O)[C@H](C(C)CC)N[C@@H]2C=Cc3c([C@H](C)O)cc(nc3[C@H]2O)C(=O)O[C@@H]4C)n1)C(N)=O (stereo partly specified)	1.7
CC(=O)Oc1ccc2c(=O)c(Oc3ccc(Cl)cc3)c(C(F)(F)F)oc2c1	-0.22
O=C(O)c1ccc(Nc2nc(-c3cccnc3)cs2)cc1	6.6*
COC(Cn1c(SCc2ccc(C)cc2)nnc1-c1ccccc1)OC	-0.76
CCCS(=O)(=O)c1csc(C(=O)OC)c1NNC(=O)C(C)C	0.4
O=C1/C(=C\c2ccc(F)cc2)N=C(c2ccccc2)N1Cc1ccc(F)cc1	-0.65
SMILES	Dicer inh
CCNS(=O)(=O)c1ccc(F)cc1	-0.33
NNC(=O)Cn1nc2n(c1=O)-c1ccccc1SC2	4.1*
NNC(=O)Cc1ccc(Cl)c(Cl)c1	1.9
O=c1cc(Nc2ccc(OC(F)(F)F)cc2)c2ccccc2o1	3.2*
Cc1cccc(NC(c2ccc(O)cc2)c2ccc3ccc(C)nc3c2O)n1 (stereo unspecified)	2.5
CC(=O)Nc1ccc(S(=O)(=O)Nc2ccc(-c3csc(C)n3)cc2)cc1Cl	-0.43
Cn1nc(-c2ccc(-c3ccn(S(C)(=O)=O)n3)s2)cc1C(F)(F)F	4*
O=C(Nc1ccc(S(=O)(=O)Nc2ncccn2)cc1)N1c2ccccc2Sc2ccccc21	0.16
CN1c2ccccc2C(C)(C)C12C=Cc1cc(O)ccc1O2 (stereo unspecified)	15*
CC12C=CC(O1)C1C(=O)N(c3ccc(C(=O)O)cc3)C(=O)C12 (stereo unspecified)	-0.17
O=C(Cn1cc(C(=O)c2ccco2)c2ccccc21)NCc1cccs1	-1.1
CC(C)S(=O)(=O)/C(C#N)=C/Nc1cccnc1	-2.1
Cn1nc(-c2ccc(Sc3ccc(Cl)cc3)s2)cc1C(F)(F)F	-0.62
CNC(=O)c1ccccc1S(=O)c1ccc(Cl)cc1C(=O)O (stereo unspecified)	-0.95
O=S(=O)(Cc1nc(-c2ccc3c(c2)OCCO3)cs1)c1ccccn1	-1.1
C=CCc1c(C)nc(OCC(=O)OCC)c(C#N)c1C	0.21
CCOC(=O)c1c(O)c(O)c(C(=O)OCC)n1-c1ccc(OC)cc1	0.01
Cc1noc(/C=C/c2ccc(OCc3ccsc3C#N)cc2)c1[N+](=O)[O-]	-3.1
CCOc1cc(C2C(C(=O)OC(C)C)=C(C)NC3=C2C(=O)CC(c2ccccc2)C3)ccc1O (stereo unspecified)	11*
CSc1c(-c2cccs2)c(N)nn1S(=O)(=O)c1ccccc1	3.9*
O=[N+]([O-])c1ccc(-c2cc(-c3ccccc3OCc3ccccc3)on2)cc1	0.3
O=C(O)CCC(=O)Nc1ccc(OC(F)(F)F)cc1Br	-1
COc1ccc(CNCc2cc(Br)ccc2OC)cc1	2.2
Cc1nc(N2CCN(Cc3ccc4c(c3)OCO4)CC2)[nH]c(=O)c1C	3.2*
CN(C)c1nc2c(c(=O)n(C)c(=O)n2C)n1CC(O)COc1ccccc1 (stereo unspecified)	-1.4
N/C(=N\OC(=O)c1ccc([N+](=O)[O-])cc1)c1cccc(-n2cccc2)c1	-0.23
CSc1nnc(-c2csc(S(=O)(=O)Nc3cccc(C(F)(F)F)c3)c2)n1C	2.3
Cc1[nH][nH]c(=O)c1C(c1ccccc1OCc1ccc(F)cc1)c1c(C)[nH][nH]c1=O	21
Cn1cc(C(=O)O/N=C/c2c(Cl)cccc2Cl)c(C(F)(F)F)n1	0.43

Bioassay records as filed in PubChem.
